From PubChem
Compounds with a hit are over-represented: about 4.9% of the library has one in this group of screens.
Beta apoptosis: beta cell apoptosis inhibition | 300,000 tested, 0.8% active | INS-1E cytokine-induced death, ATP luminescence, 48 h; percent of positive-control rescue, neutral wells zero | protection from apoptosis, % (no concentration beside the values);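 active = Every replicate reaches about 75%, or at least half do and their mean reaches it too, limit read from the data; inconclusive = At least half of replicates reach the limit but their mean does not; inactive = Under half of replicates reach the limit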;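 note: 0% = cytokine-treated negative control wells and 100% = positive control rescue; higher means more ATP so stronger rescue from cytokine killing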
PP5 inh: blocks human protein phosphatase 5 activity | P53041 | purified PP5c, OMFP substrate fluorescence | inhibition, % at 6.7 µM | 320,000 tested, 0.18% active;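 active = inhibition above the campaign's mean inhibition across all tested compounds plus 3 SD, cut at about 9.5% in these data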;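 note: 0% = DMSO only and 100% = 100 µM cantharidin control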
Calb FLC: affects C. albicans growth with fluconazole | C. albicans CaCi-2 (fluconazole-resistant clinical isolate) + fluconazole, Alamar Blue growth, 48 h | growth inhibition, % (test concentration not listed) | 300,000 tested, 0.57% active;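 active = growth inhibition above about 58% in most replicates, limit read from the data, passing the limit was not always enough; inconclusive = exactly half the replicates above a set limit; inactive = most replicates below a set limit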;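 note: all wells also contain fluconazole at 8 µg/ml as a sub-toxic cotreatment; 0% = median of DMSO wells and 100% = median of geldanamycin control wells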
Mdm2-MdmX inh: human Mdm2/MdmX binding inhibition. inhibition, % at 8 µM. 330,000 tested, 3% active. SaOS-2 split-luciferase Mdm2/MdmX complementation, luminescence. O15151+Q00987;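 active = inhibition of at least 50% at 8 µM in the primary screen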
PP1 inh: counter-screen for PP5 inhibitors: inhibitors of human PP1-alpha. 320,000 tested, 0.9% active. inhibition, % at 6.7 µM. P62136. purified PP1alpha, OMFP fluorescence;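 active = inhibition above the mean inhibition of all tested compounds plus 3 SD, computed separately for each screening campaign, cut at about 15% in these data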
Target sequence (P62136 whole entry, looked up): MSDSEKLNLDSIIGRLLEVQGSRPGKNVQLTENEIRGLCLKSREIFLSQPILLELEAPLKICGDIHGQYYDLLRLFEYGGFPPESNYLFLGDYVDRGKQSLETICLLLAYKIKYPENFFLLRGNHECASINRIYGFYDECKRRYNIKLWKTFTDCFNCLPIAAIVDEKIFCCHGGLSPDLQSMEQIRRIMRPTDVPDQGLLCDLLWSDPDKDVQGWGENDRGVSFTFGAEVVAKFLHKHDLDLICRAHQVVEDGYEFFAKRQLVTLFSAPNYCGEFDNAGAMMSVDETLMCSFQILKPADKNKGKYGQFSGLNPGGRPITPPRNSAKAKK
CSC inhib: cancer stem cell inhibition; inhibition, % at 7.5 µM; 300,000 tested, 1.1% active; cancer stem cell-like cells viability, luminescence; in the data active = inhibition above about 75%; inconclusive = no clear call, values can overlap the other calls; tested in HMLE shEcad cells
Mdm2-MdmX conf: human Mdm2/MdmX binding inhibition, confirmed; AID 489028; luminescent assay; shares compounds with Mdm2-MdmX inh; inhibition, % at 8 µM; 10,000 tested, 55% active; in the data active = inhibition above about 40%
FLuc counter: counter-screen for Mdm2/MdmX inhibitors: full-length luciferase; shares compounds with Mdm2-MdmX inh; SaOS-2 full-length luciferase counterscreen, luminescence; inhibition, % at 8 µM; 6,200 tested, 77% active;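 active = mean inhibition at 8 µM reaching about 37%, which flags the compound as non-specific, limit read from the data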;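 note: p53-null SaOS-2 cells with luciferase driven by a doxycycline-inducible promoter; compound on cells about two nights before reading with doxycycline added after day one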
* marks the source's active call; other numbers are inactive results; ? = inconclusive; · = no result given.

SMILES	Beta apoptosis	PP5 inh	Calb FLC	Mdm2-MdmX inh	PP1 inh	CSC inhib	Mdm2-MdmX conf	FLuc counter
CN1C(=O)C(O)(C2COC(C)(C)CC2=O)c2cc(Br)ccc21 (stereo not drawn)	-5.3	0.8	-0.9	52.9*	0.2	33.6	28.6	·
COc1cc2c(cc1OC)-c1cc(Nc3ccc4c(c3)OCCO4)nc(=O)n1CC2	20.9	5.1	-3.4	67.7*	-4.2	17.9	44.8*	52.1*
O=C(CSc1ccc2ccccc2n1)N/N=C/c1ccccc1O	-4.7	·	-4.5	60.6*	·	30.2	68.5*	74.0*
Cc1ccc(OCC(O)Cn2c(=N)n(CCN3CCOCC3)c3ccccc32)cc1 (stereo not drawn)	1.9	1.1	2.5	-6.0	-2.0	-4.4	·	·
CC(=O)N1N=C(c2ccco2)CC1c1ccco1 (stereo not drawn)	-8.1	·	18.3	6.7	·	-8.7	·	·
N#Cc1ccc(CN2CCN(C(=O)C3CC(=O)N(c4ccccc4F)C3)CC2)cc1 (stereo not drawn)	0.0	·	·	3.6	·	-6.6	·	·
Cc1oc(-c2ccccc2Cl)nc1Cn1cccc1C1=NC(c2ccccc2)CO1 (stereo not drawn)	2.5	2.4	-3.4	55.5*	6.4	49.0	57.0*	89.8*
O=C(NCCc1ccc(Cl)cc1)C1CCC(CNc2nc(=S)[nH]c3ccccc23)CC1 (stereo not drawn)	59.8	-0.6	-1.9	67.1*	6.2	47.4	35.3	60.6*
COc1ccc(NC(=O)c2cc(-c3ccccn3)nc3c(C)cc(C)cc23)c(C)c1	-2.6	1.9	-5.4	76.6*	-2.2	0.9	46.6*	103.7*
COc1ccc(-c2cc(C(=O)N3CCN(c4cccc(C)c4C)CC3)c3ccccc3n2)cc1OC	0.1	0.8	-3.4	74.8*	2.5	15.3	17.5	·
O=C(/C(=N\Nc1ccccc1)Sc1nnnn1-c1ccccc1)c1ccccc1	-4.3	0.7	-6.8	-4.5	-0.2	-5.2	·	·
COc1ccccc1N1CCN(C(=O)c2ccc3c(Cl)c4c(nc3c2)CCCC4)CC1	-2.0	2.3	-0.7	64.2*	5.9	14.8	20.1	·
c1ccc(-c2nn[nH]n2)nc1	-7.3	0.4	3.2	16.6	2.1	-6.4	·	·
CCOc1ccccc1NC(=O)CN1C(=O)CSC(C)C1=O (stereo not drawn)	0.0	2.2	5.5	-13.8	-4.8	-3.2	·	·
CSS(=O)(=O)c1cccc2cccnc12	-1.7	-1.0	23.8	0.5	-5.3	-19.7	·	·
O=[N+]([O-])c1ccc(Cl)cc1Sc1nc2ccccc2o1	-1.4	3.2	53.2	53.8*	3.6	22.1	16.2	·
NC(=S)NCc1cccnc1	2.7	-0.6	-8.0	-25.2	-2.9	-4.9	·	·
CN(C)c1nc(NCc2ccccc2)nc(N/N=C/c2ccc(Br)cc2)n1	9.8	-0.3	-16.8	90.2*	-3.3	5.4	32.6	·
COc1ccc(-c2cc(C(=O)N3CCN(c4ncccn4)CC3)c3ccccc3n2)cc1OC	1.6	-0.3	·	28.9	-4.8	6.6	·	·
CC(C)=CCc1c(O)cc(O)c2c(=O)c3c(CC=C(C)C)c(O)ccc3oc12	27.6	5.5	-6.9	93.8*	0.1	-5.2	28.9	·
Fc1ccc([C@@H]2CCNC[C@H]2COc2ccc3c(c2)OCO3)cc1	·	0.4	-18.8	50.6*	6.0	5.8	33.5	55.6*
Cc1ccc(C)c(NC(=S)N=Nc2c(O)n(C)c3ccc(S(=O)(=O)N4CCOCC4)cc23)c1	47.8	-0.4	-6.0	66.5*	1.9	31.1	45.3*	59.3*
COc1ccc2[nH]c3c(c2c1)CCN1C(=O)C(CC(=O)NCCCN(C)C)C[C@H](C(=O)N2CCCCC2)[C@@]31CCc1ccccc1 (stereo partly drawn)	·	·	·	33.4	·	·	·	·
CC(C)N1CCc2c(sc(NC(=O)c3ccc(S(=O)(=O)N4CCc5ccccc54)cc3)c2C(N)=O)C1	3.0	4.0	25.0	100.4*	17.2*	112.6*	30.2	·
O=C(C1CCCN(S(=O)(=O)c2ccc(Br)cc2)C1)N1CCOCC1 (stereo not drawn)	-0.9	-1.6	4.9	23.4	-3.2	-13.5	·	·
Cc1ccnc(NCn2nnc3ccccc32)c1	·	-0.7	1.7	-1.8	-5.0	·	·	·
COc1ccccc1C(=O)NNC(=S)NC(=O)c1cccs1	15.3	1.1	47.4	62.7*	0.8	3.1	35.4	·
CC(=O)Nc1ccc2nc(-c3ccccn3)[nH]c2c1	2.5	1.6	-0.8	-41.7	3.8	9.6	·	·
